Measurements from PubChem BioAssay (NCATS).
Results filed as inconclusive are left out. Entries that show only a call come without a potency. Values without a mark were called inactive. Active and inactive are the calls of the source. Calls follow the shape of the dose curve; as a rule, active = well fitted curve in the direction sought with a large enough effect; inconclusive = small, poorly fitted or top-dose-only effect, or another doubt; inactive = no such curve, though single readings can be large; an effect the other way counts as inactive or inconclusive. Where a SMILES comes first, the peptide text is derived from it. [ ]: non-standard residue; d: D form. The star is where a group is joined. Nle = CCCC[C@H](N)C(=O)O; Boc = CC(C)(C)OC(=O)*

Columns and labels:
[1] = test system: Zika virus NS2B-NS3 protease; assay: Primary screen GU AMC qHTS for Zika virus inhibitors (AID 1347154); also: nearly all actives have a fitted effect of over 70% in size
Outline: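 Fluorogenic AMC-substrate cleavage by noncovalent NS2B-NS3 protease complex (25 nM, pH 8.0 Tris buffer with Tween 20) followed for 15 minutes at room temperature (~20% conversion). Percent inhibition from ex340/em450 signal change, fitted by 4-parameter Hill equation.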

[2] = Primary qHTS for small molecule stabilizers of the endoplasmic reticulum resident proteome: Secreted ER Calcium Modulated Protein (SERCaMP) assay (AID 1508630)
Outline: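 The SH-SY5Y reporter protocol was run at 3 concentrations up to 38.3 uM (primary) or 11 concentrations (follow-up): 16 h compound, 100 nM thapsigargin for 4 h, then extracellular luciferase luminescence.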

| SMILES | Potency [1] | Potency [2] | activity change, negative = inhibition [1] | activity change, negative = inhibition [2] |
| --- | --- | --- | --- | --- |
| NCCC(=O)c1ccccc1N | inactive | inactive |  |  |
| CC(C)c1ccc2c(c1)CC[C@H]1[C@](C)(CN)CCC[C@]21C | inactive | inactive |  |  |
| CCCCC[C@H](O)CC[C@H]1[C@H](O)CC(=O)[C@@H]1CCCCCCC(=O)O |  |  | 15.4% [at 6.83 µM] | -15% [at 3.88 µM] |
| CC1=C(C(=O)OC(C)C)[C@@H](c2cccc3nonc23)C([N+](=O)[O-])=C(C)N1 | inactive | inactive |  |  |
| CC1c2ccccc2CN1CC1=NCCN1 (stereo not given) | inactive | inactive |  |  |
| CC12CCC3c4ccc(O)cc4CCC3C1CCC2O (stereo not given) | inactive | inactive |  |  |
| COc1ccc2[nH]cc(CCO)c2c1 | inactive | inactive |  |  |
| O=Nc1ccc(O)c2ncccc12 | inactive | inactive |  |  |
| CSCC[C@@H](N)C(=O)O | inactive | inactive |  |  |
| CC1=C(/C=C/C(=C/C=C/C(C)=C/C(=O)O)c2ccc(C)cc2)C(C)(C)CCC1 | inactive | inactive |  |  |
| CC(C)C[C@H](NC(=O)[C@H](CCCCN)NC(=O)[C@H](CCCNC(=N)N)NC(=O)[C@H](C)NC(=O)[C@H](CO)NC(=O)[C@H](CCCCN)NC(=O)[C@H](CCCNC(=N)N)NC(=O)[C@H](C)NC(=O)CNC(=O)[C@@H](NC(=O)[C@H](Cc1ccccc1)NC(=O)CNC(=O)CNC(=O)[C@@H](N)Cc1ccccc1)[C@H](C)O)C(=O)N[C@@H](C)C(=O)N[C@@H](CC(N)=O)C(=O)N[C@@H](CCC(N)=O)C(=O)O |  |  | -13.5% [at 6.83 µM] | 13.9% [at 3.88 µM] |
| CC(N)(COP(=O)(O)O)C(=O)O (stereo not given) | inactive | inactive |  |  |
| N[C@@H](Cc1cc(I)c(Oc2ccc(O)cc2)c(I)c1)C(=O)O | inactive | inactive |  |  |
| CCCCCCCCCCCCC/C=C/[C@@H](O)[C@H](CO)NCCCCCCCC |  |  | 15.2% [at 6.83 µM] | -10.1% [at 3.88 µM] |
| O=C1C(Nc2ccccc2)=CC(=O)c2ncccc21 | inactive | inactive |  |  |
| COc1ccc(CC(N)C(=O)NC2C(O)[C@H](n3cnc4c(N(C)C)ncnc43)O[C@@H]2CO)cc1 (stereo not given in full) | inactive | inactive |  |  |
| Nc1ccnc2c1ncn2[C@@H]1O[C@H](CO)[C@@H](O)[C@H]1O | inactive | inactive |  |  |
| COC(=O)[C@H](Cc1ccc(C#Cc2ccccc2)cc1)NC(=O)C[C@H]1CCCN(C(=N)N)C1 | inactive | inactive |  |  |
| CC(=O)OCOC(c1ccc2ccccc2c1)P(=O)(OCOC(C)=O)OCOC(C)=O (stereo not given) | inactive | inactive |  |  |
| N#Cc1ccccc1OCC(O)CNCCNC(=O)Nc1ccccc1 (stereo not given) | inactive | inactive |  |  |

| SMILES | Potency [1] | Potency [2] | activity change, negative = inhibition [1] | activity change, negative = inhibition [2] |
| --- | --- | --- | --- | --- |
| CC(N)(C(=O)O)c1ccc(-c2nn[nH]n2)cc1 (stereo not given) | inactive | inactive |  |  |
| Nc1ncc2[nH]cnc2n1 | inactive | inactive |  |  |
| CCCCCCCCCCCCC/C=C/[C@@H](O)[C@H](CO)NC(=O)CCCCCCC |  |  | 11.7% [at 6.83 µM] | 18.1% [at 3.88 µM] |
| CCCCCCCCCCCCCCCCOC[C@H](COP(=O)([O-])OCC[N+](C)(C)C)OC(=O)NC |  |  | 0.721% [at 6.83 µM] | 5.26% [at 3.88 µM] |
| O=c1ncccn1[C@@H]1O[C@H](CO)C(O)[C@@H]1O (stereo not given in full) | inactive | inactive |  |  |
| COc1ccccc1C1(O)CCN(CCCn2c3ccccc3c3ccccc32)CC1 | inactive | inactive |  |  |
| CC(C)=CCN1CCC2(CCc3ccccc32)CC1 | inactive | inactive |  |  |
| C[C@H](CCC(=O)NCCS(=O)(=O)O)C1CC[C@H]2C3CC[C@@H]4C[C@H](O)CC[C@]4(C)C3C[C@H](O)[C@]12C (stereo not given in full) | inactive | inactive |  |  |
| CCCCCCCCCCC/C=C\C/C=C\CCCC(=O)O |  |  | 7.9% [at 6.83 µM] | -21.5% [at 3.88 µM] |
| CCCCCCCCC#CCC#CCC#CCCCC(=O)O |  |  | 19.3% [at 6.83 µM] | -14.3% [at 3.88 µM] |
| CC[C@H](C)[C@H](NC(=O)[C@H](CCCN=C(N)N)NC(=O)[C@H](CCCN=C(N)N)NC(=O)[C@H](CC(C)C)NC(=O)[C@H](Cc1ccccc1)NC(=O)CNC(=O)CN)C(=O)N[C@@H](CCCN=C(N)N)C(=O)N1CCC[C@H]1C(=O)N[C@@H](CCCCN)C(=O)N[C@@H](CC(C)C)C(=O)N[C@@H](CCCCN)C(=O)O |  |  | 11.9% [at 6.83 µM] | -2.68% [at 3.88 µM] |
| CCCCCCCCCCCCC/C=C/[C@@H](O)[C@H](CO)NC(=O)CCCCCCCCCCCCCCC |  |  | 22% [at 6.83 µM] | -18.7% [at 3.88 µM] |
| COC(=O)/C=C/c1ccc(C(=O)NCC(=O)N[C@@H](CCC(=O)OC)C(=O)N[C@@H](CC(C)C)C(N)=O)cc1 | inactive | inactive |  |  |
| CCCCCCCCCCCCCCCCCCc1ccc(C(=O)/C=C/C(=O)O)cc1 | inactive | inactive |  |  |
| COC(=O)c1csc(C(=O)c2c[nH]c3ccccc23)n1 | inactive | inactive |  |  |
| Nc1cc(N2CCCCC2)nc(N)[n+]1OS(=O)(=O)[O-] | inactive | inactive |  |  |
| Nc1ncnc2c1ncn2C1O[C@H](COP(=O)(O)O)[C@@H](O)[C@H]1O (stereo not given in full) | inactive | inactive |  |  |
| CCCC[C@@H](C=O)NC(=O)[C@H](CC(C)C)NC(=O)[C@H](CC(C)C)NC(C)=O (Ac-Leu-Leu-[Nle]-aldehyde) | inactive | inactive |  |  |
| CC(C)[C@H](NC(=O)CNC(=O)OC(C)(C)C)C(=O)N[C@H](C=O)C(C)C (Boc-Gly-Val-Val-aldehyde) | inactive | inactive |  |  |
| CCCCCCCCCCCCCC(=O)N[C@H](C)[C@@H](O)c1ccccc1 |  |  | 6.45% [at 6.83 µM] | -4.17% [at 3.88 µM] |

| SMILES | Potency [1] | Potency [2] | activity change, negative = inhibition [1] | activity change, negative = inhibition [2] |
| --- | --- | --- | --- | --- |
| Nc1ncnc2c1nc(Br)n2[C@@H]1O[C@H]2COP(=O)(O)O[C@@H]2[C@@H]1O | inactive | inactive |  |  |
| CCCCCCCC/C=C\CCCCCCCCOC[C@H](COP(=O)([O-])OCC[N+](C)(C)C)OC(C)=O |  |  | 11.8% [at 6.83 µM] | -15.7% [at 3.88 µM] |
| CCCCC[C@H](O)/C=C/C=C\CCCCCCCC(=O)O | inactive | inactive |  |  |
| NC(=O)N/N=C/c1ccc(Oc2ccc(F)cc2)cc1 | inactive | inactive |  |  |
| CCCCC/C=C\C/C=C\C/C=C\C/C=C\CCCC(=O)O[C@H](COCCCCCCCCCCCCCCCC)COP(=O)([O-])OCC[N+](C)(C)C |  |  | 13.2% [at 6.83 µM] | -11.5% [at 3.88 µM] |
| O=Cc1c2[nH]c3ccccc3c2cc2[nH]c3ccccc3c12 | inactive | inactive |  |  |
| CCCCCCCCCCCCCCC(F)C(=O)O (stereo not given) |  |  | 19.7% [at 6.83 µM] | 10.1% [at 3.88 µM] |
| COc1c(O)cc2oc(-c3ccc(O)cc3)cc(=O)c2c1O | inactive | inactive |  |  |
| COc1oc(=O)c2cc(N)ccc2c1Cl | inactive | inactive |  |  |
| C[C@H](NC(=O)CNC(=O)[C@@H](NC(=O)[C@H](Cc1ccccc1)NC(=O)CNC(=O)CNC(=O)[C@@H](N)Cc1ccccc1)[C@@H](C)O)C(=O)N[C@@H](CCCN=C(N)N)C(=O)N[C@@H](CCCCN)C(=O)N[C@@H](CO)C(=O)N[C@@H](C)C(=O)N[C@@H](CCCN=C(N)N)C(=O)N[C@H](CN)CCCCN (HELM PEPTIDE1{F.G.G.F.T.G.A.R.K.S.A.R.[NCCCC[C@@H](CN)N[*:1]]}$$$$V2.0) |  |  | 1.78% [at 6.83 µM] | -10.3% [at 3.88 µM] |
| C1CCC(NC(=NC2C3CC4CC(C3)CC2C4)N2CCOCC2)CC1 (stereo not given) | inactive | inactive |  |  |
| C[C@@H](O)CNC(C)(C)CC(=O)N[C@@H]1CCc2ccccc2N(Cc2ccc(-c3ccccc3-c3nn[nH]n3)cc2)C1=O | inactive | inactive |  |  |
| C=C1/C(=C\C=C2/CCC[C@]3(C)C([C@H](C)CCCC(C)(C)O)CC[C@@H]23)C[C@@H](O)C[C@@H]1O (stereo not given in full) |  |  | 14.5% [at 6.83 µM] | -19.4% [at 3.88 µM] |
| C[N+]1(Cc2ccccc2)CCC(C(=O)OCC2CCCC2)CC1 (stereo not given) | inactive | inactive |  |  |
| COc1c(C=O)c(O)cc2c1C(=O)c1ccccc1C2=O | inactive | inactive |  |  |
| COc1ccc(CCNC(=O)C(=O)c2c[nH]c3ccccc23)cc1 | inactive | inactive |  |  |
| O=C(O)COc1ccc(OCCNC[C@H](O)COc2ccccc2)cc1 | inactive | inactive |  |  |
| CC(O)(C(=O)Nc1ccc(S(=O)(=O)c2ccccc2)cc1)C(F)(F)F (stereo not given) | inactive | inactive |  |  |
| COc1ccc(CCCOC(Cn2ccnc2)c2ccc(OC)cc2)cc1 (stereo not given) | inactive | inactive |  |  |
| CCCCC/C=C\CC1OC1CCCCCCCC(=O)O (stereo not given) |  |  | 6.59% [at 0.59 µM] | -29.7% [at 0.478 µM] |
